# sEH activator: soluble epoxide hydrolase activators, primary screen, biochemical, human sEH. Bifunctional epoxide hydrolase 2 (Homo sapiens), P34913. hit rate 0.04% among 91,000. activation, % at 2 µM. purified human sEH enzymatic activity, activator screen; in the data active means activation above about 37%
# Target sequence (P34913 whole entry, looked up): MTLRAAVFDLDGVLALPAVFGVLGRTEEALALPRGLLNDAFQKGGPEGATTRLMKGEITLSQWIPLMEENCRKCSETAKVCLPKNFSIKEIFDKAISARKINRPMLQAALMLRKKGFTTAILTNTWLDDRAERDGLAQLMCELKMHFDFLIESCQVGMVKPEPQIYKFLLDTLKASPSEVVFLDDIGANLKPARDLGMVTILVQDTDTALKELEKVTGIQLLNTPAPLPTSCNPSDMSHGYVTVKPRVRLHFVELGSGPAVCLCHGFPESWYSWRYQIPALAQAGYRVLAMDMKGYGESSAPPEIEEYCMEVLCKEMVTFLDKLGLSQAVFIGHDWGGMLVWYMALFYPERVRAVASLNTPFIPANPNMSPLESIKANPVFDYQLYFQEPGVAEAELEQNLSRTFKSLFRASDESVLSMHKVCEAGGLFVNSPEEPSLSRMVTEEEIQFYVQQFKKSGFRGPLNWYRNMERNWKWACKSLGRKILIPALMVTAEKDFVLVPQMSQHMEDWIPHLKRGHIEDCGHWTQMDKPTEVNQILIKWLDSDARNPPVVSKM
# CYP2C19 activ: human CYP2C19 activators, primary screen, biochemical, luminescence; recombinant CYP2C19, luciferin-H EGE luminescence; stronger effect = higher value; 0 = fully inhibited enzyme, 1 = untreated enzyme; activation factor at 5 µM; 96,000 tested, under 10 active; AID 1025, 2008;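 active means activation factor of at least 2 at 5 µM in the primary screen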;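 further: 0 = wells with 2.5 mM tranylcypromine and 1 = vehicle-only wells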
# sEH inh: soluble epoxide hydrolase inhibitors, primary screen, biochemical, human sEH | Bifunctional epoxide hydrolase 2 (Homo sapiens), P34913 | hit rate 0.34% among 91,000 | inhibition, % at 2 µM | recombinant human sEH enzymatic activity assay; in the data active means inhibition above about 80%
# CYP2C9 act: human CYP2C9 activators, primary screen, biochemical, luminescence. activation factor at 5 µM. hit rate 1.4% among 96,000. AID 1024, 2008. recombinant CYP2C9, luciferin-H conversion; stronger effect = higher value; factor 1 = untreated enzyme, 0 = blocked;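 active means activation factor of 2 or more for CYP2C9 at a 5 µM dose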;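 further: 0 = sulfaphenazole-blocked wells and 1 = vehicle-only wells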
# CYP2C9 inh: blockers of cytochrome P450 2C9 activity – biochemical, luminescence, ADME assay, primary screen | P11712 | CYP2C9 Supersomes, luciferin-H conversion | inhibition, % at 5 µM | hit rate 20% among 96,000;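 active means blocking of liver enzyme CYP2C9 beyond about 50% at 5 µM, limit read from the data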
# CYP2C19 inhib: blockers of cytochrome P450 2C19 activity – biochemical, luminescence, ADME assay, primary screen. inhibition, % at 5 µM. hit rate 21% among 96,000. P33261. CYP2C19 Supersomes, luciferin-H EGE luminescence, 30 min;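 active means CYP2C19 inhibition above a set limit at 5 µM in the primary screen, cut at about 50% in these data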;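 further: plate controls were negative control wells for no effect and 2.5 mM tranylcypromine positive control for full effect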
# Active calls of the source: *; . = not tested or not shown. A selection: hits, their analogues and other compounds. The true share with any hit is near 27%.
SMILES,sEH activator,CYP2C19 activ,sEH inh,CYP2C9 act,CYP2C9 inh,CYP2C19 inhib
CC(C)(C)CC(=O)Nc1ccc(Nc2ccccc2)cc1,-33,0.9,33,0.6,39,13
CS(=O)(=O)N(CC(=O)Nc1cc(Cl)ccc1Cl)c1ccccc1,2,0.6,-4,0.4,65*,36
COc1ccc(NS(=O)(=O)c2ccc(SC)cc2)cc1,3,0,-1,0,96*,100*
CC1CCN(CC(=O)n2c3c(c4ccccc42)CCCC3)CC1,-2,0.3,5,1.3,-29,68*
O=S(=O)(NCCSc1ccccc1)c1ccc(F)cc1,-4,0.6,5,0.9,13,40
Cc1cc(=O)n2nc(N3CCCC(C(=O)N4CCOCC4)C3)sc2n1 (centres undefined),.,1.2,.,1.2,-21,-24
Cc1ccc(NC(=O)COc2ccc(-n3cnnn3)cc2)cc1C,-7,.,9,.,.,.
O=C(c1cccc(S(=O)(=O)N2CCCCC2)c1)N1CCN(S(=O)(=O)c2ccc(F)cc2)CC1,0,0.6,-2,0.6,41,35
Cc1cccc(C)c1OCC(=O)Nc1ncn[nH]1,8,0.4,-10,1,1,63*
CCCCC1(C)NC(=O)c2c(C)sc(C(=O)OCC)c2N1 (centres undefined),17,0.7,-15,0.1,94*,30
COCC(C)n1c(SCC(=O)N2CCCCC2)nc2ccccc2c1=O (centres undefined),.,0.5,.,0.5,54*,46
COc1cccc(CNC(=O)CN(c2cc(C)cc(C)c2)S(=O)(=O)c2c(C)noc2C)c1,-1,0.5,0,0.4,58*,55*
CC(=O)Nc1ccccc1C(=O)C(=O)Nc1cccc(F)c1,39*,.,-43,.,.,.
CCOC(=O)c1cnc(SC)nc1Oc1cccc(NC(=O)c2cccc(Cl)c2Cl)c1,-3,0.9,2,0.3,74*,14
COc1cccc(CN2CCN(CC(=O)Nc3ccccc3Cl)CC2)c1,5,0.6,-4,0.6,35,41
CC12CC(NC(=O)N1CCc1ccccc1)c1cc(Cl)ccc1O2 (centres undefined),15,.,-12,.,.,.
CCC(=O)NCCC(c1ccco1)c1ccccc1OC (centres undefined),0,.,-2,.,.,.
COc1ccc(NC(=O)CCNS(=O)(=O)c2ccc3c(c2)CCC(=O)N3)cc1,-8,0.7,5,0.6,41,30
Nc1c(C(=O)NCc2ccco2)c2nc3ccccc3nc2n1CCc1ccc(F)cc1,10,0.6,-13,0.4,58*,43
Cc1ccc(S(=O)(=O)N(C)c2ccccc2)cc1,-8,0.1,9,1.6,-65,94*
Cc1ccc(CC(=O)N2CCN(c3ccccn3)CC2)cc1,-14,0,12,0.1,87*,98*
CCOc1ccc(-c2cc(CCCC(=O)NCc3cccnc3)no2)cc1,.,0.8,.,0.7,33,16
Cc1ccc(C(=O)Nc2ccc(O)c(C(=O)O)c2)o1,-26,0.9,28,1.1,-8,9
O=C(O)C1CCCN1S(=O)(=O)c1ccccc1 (centres undefined),-10,.,11,.,.,.
COC1(c2cc(-c3ccccc3)nc(N)n2)CCCCC1,2,0.5,-4,0.7,32,53*
Cn1c(=O)oc2cc(S(=O)(=O)Nc3ccc4c(c3)OCO4)ccc21,34,0.2,-32,0.5,53*,80*
CCN1C(=O)CC(C(=O)O)SC1=Nc1ccc(OC)cc1 (centres undefined),-3,1,5,1.1,-8,-5
COc1ccc(Cl)cc1-c1n[nH]c(=S)n1C1CCCCC1,0,0.2,-4,0.9,14,80*
CCCCOC(=O)Nc1nnc(-c2ccccc2OC)s1,2,0.9,1,4.2*,-323,13

# Source: PubChem BioAssay (several laboratories)
